# From PubChem BioAssay (NCATS)
# “And” between values parts separate entries of the source, which are not always exact repeats. Equal values may be shown once. Results filed as inconclusive are left out. A call without a number means that no potency is given here. Where a structure was tested more than once in an assay, its records may differ in their call. The source made the active and inactive calls. Unless noted, the call rests on the fitted dose curve; in most records, active means well fitted curve in the direction sought with a large enough effect; inconclusive means small, poorly fitted or top-dose-only effect, or another doubt; inactive means no such curve, though single readings can be large; an effect the other way counts as inactive or inconclusive.
# What was measured:
# [1] = biological target: Calcium and integrin-binding protein 1 (Homo sapiens) (UniProt Q99828); assay: Primary qHTS for Identification of Calcium Integrin Binding Protein 1 (CIB1) Competitor (AID 1508620);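 further: GST tagged CIB1 binding a fluorescein labelled alphaIIb integrin peptide tracer; top concentration of the series differs between compounds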
# Chain of Calcium and integrin-binding protein 1 (Homo sapiens) (Q99828 whole entry, looked up): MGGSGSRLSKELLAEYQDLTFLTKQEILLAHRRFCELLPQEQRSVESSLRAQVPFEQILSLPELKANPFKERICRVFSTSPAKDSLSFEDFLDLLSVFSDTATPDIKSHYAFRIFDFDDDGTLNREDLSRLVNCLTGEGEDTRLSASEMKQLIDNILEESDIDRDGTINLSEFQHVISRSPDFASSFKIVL
# Procedure, shortened: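 Fluorescence polarization competition: GST-tagged CIB1 (1 uM final) preincubated with compound 15 min at room temperature, then FITC-labelled alphaIIb peptide (100 nM final) added. After 15 min at room temperature, polarization read at Ex 480/Em 540.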
# [2] = biological target: Cytochrome P450 2D6 (Homo sapiens) (UniProt P10635); assay: Cytochrome P450 family 2 subfamily D member 6 (CYP2D6) small molecule antagonists: luciferase biochemical (cell-free) qHTS assay (AID 1645840; active means well fitted curve in the direction sought with a large enough effect in the repeat runs; an effect the other way counts as inactive or inconclusive; further: nearly all actives have a fitted effect of over 55% in size; further: potency means the concentration at half of the fitted maximal effect)
# Chain of Cytochrome P450 2D6 (Homo sapiens) (P10635 whole entry, looked up): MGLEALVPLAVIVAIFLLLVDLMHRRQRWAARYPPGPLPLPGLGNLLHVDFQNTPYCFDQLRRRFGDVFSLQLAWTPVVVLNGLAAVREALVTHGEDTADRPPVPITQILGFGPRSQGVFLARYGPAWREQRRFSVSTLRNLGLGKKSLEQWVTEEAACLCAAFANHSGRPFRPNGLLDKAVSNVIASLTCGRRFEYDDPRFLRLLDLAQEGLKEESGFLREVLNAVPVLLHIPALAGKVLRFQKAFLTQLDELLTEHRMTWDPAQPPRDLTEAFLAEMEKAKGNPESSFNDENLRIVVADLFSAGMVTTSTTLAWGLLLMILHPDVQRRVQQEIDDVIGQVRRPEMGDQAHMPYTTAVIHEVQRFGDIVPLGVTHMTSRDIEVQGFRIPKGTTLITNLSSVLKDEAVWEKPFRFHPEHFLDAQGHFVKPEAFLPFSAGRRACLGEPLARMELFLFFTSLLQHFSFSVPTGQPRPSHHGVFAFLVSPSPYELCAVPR
# Procedure, shortened: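 P450-Glo luminescent screen: recombinant CYP2D6 enzyme–proluciferin substrate mix preincubated with compound 10 min at room temperature, then NADPH regeneration added for 1 h at room temperature. Detection reagent added for 20 min; luciferin light read as relative luminescence units.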
# [3] = biological target: Cytochrome P450 2C9 (Homo sapiens) (UniProt P11712); assay: Cytochrome P450 family 2 subfamily C member 9 (CYP2C9) small molecule antagonists: luciferase biochemical (cell-free) qHTS assay (AID 1645842; active means well fitted curve in the direction sought with a large enough effect in the repeat runs; an effect the other way counts as inactive or inconclusive; further: nearly all actives have a fitted effect of over 55% in size; further: potency means the concentration at half of the fitted maximal effect)
# Chain of Cytochrome P450 2C9 (Homo sapiens) (P11712 whole entry, looked up): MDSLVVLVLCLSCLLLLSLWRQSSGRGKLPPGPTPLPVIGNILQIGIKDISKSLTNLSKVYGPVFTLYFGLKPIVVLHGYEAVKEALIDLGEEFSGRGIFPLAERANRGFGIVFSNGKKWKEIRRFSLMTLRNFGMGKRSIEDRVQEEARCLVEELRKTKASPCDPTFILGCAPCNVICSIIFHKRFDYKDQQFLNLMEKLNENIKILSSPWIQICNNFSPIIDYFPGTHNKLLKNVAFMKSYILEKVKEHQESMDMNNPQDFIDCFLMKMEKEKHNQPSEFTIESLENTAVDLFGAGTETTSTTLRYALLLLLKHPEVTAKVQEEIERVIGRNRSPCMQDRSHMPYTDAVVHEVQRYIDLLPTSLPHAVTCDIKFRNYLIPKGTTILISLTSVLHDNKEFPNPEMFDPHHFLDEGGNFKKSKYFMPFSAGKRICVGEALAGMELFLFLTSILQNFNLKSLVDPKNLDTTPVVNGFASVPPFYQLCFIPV
# Procedure, shortened: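 Luminescence, after 20 min with luciferin detection reagent, reflected CYP2C9 turnover during a 1 h NADPH-driven reaction at 37C. Enzyme-substrate mix contained 0.4% bovine serum albumin and was preincubated with compound 10 min at room temperature.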
# [4] = Primary qHTS for inhibitors of nuclear receptor binding SET domain protein 2 (NSD2) in an isogenic RCH-ACV NSD2 p.E1099K mutant (9B) (AID 1645876); further: nearly all actives have a fitted effect of over 70% in size; further: potency means the concentration at half of the fitted maximal effect
# [5] = Primary qHTS for inhibitors of nuclear receptor binding SET domain protein 2 (NSD2) in an RCH-ACV wild type WT cells (2C) (AID 1645877); further: nearly all actives have a fitted effect of over 70% in size; further: potency means the concentration at half of the fitted maximal effect
# [6] = biological target: N-terminal Xaa-Pro-Lys N-methyltransferase 1 (Homo sapiens) (UniProt Q9BV86); assay: Confirmatory qHTS for Inhibitors of N-terminal methyltransferase 1 (NTMT1): MTaseGlo Assay (AID 1645874); further: nearly all actives have a fitted effect of over 65% in size; further: potency means the concentration at half of the fitted maximal effect
# Chain of N-terminal Xaa-Pro-Lys N-methyltransferase 1 (Homo sapiens) (Q9BV86 whole entry, looked up): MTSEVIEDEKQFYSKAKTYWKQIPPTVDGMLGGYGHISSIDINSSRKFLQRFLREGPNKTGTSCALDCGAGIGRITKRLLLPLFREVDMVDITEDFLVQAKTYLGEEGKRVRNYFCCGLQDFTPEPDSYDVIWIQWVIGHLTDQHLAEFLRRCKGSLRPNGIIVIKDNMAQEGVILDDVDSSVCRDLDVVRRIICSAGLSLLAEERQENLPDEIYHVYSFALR
# Procedure, shortened: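 Compounds are incubated with 125 nM NTMT1 and 100 uM SAM for 15 min before the SPKRIA peptide (1 uM) starts a 30 min room-temperature methylation. SAH is measured by coupled luciferase luminescence and curves fitted to a Hill equation.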
# [7] = biological target: Catechol O-methyltransferase (Homo sapiens) (UniProt P21964); assay: Confirmatory Screen for Target Class Profiling of Small Molecule Inhibitors of Methyltransferases (AID 1745852); conditions: MTase-Glo luminescence, SAH detection, recombinant enzyme; measured here: COMT max response; stronger effect = lower value
# Chain of Catechol O-methyltransferase (Homo sapiens) (P21964 whole entry, looked up): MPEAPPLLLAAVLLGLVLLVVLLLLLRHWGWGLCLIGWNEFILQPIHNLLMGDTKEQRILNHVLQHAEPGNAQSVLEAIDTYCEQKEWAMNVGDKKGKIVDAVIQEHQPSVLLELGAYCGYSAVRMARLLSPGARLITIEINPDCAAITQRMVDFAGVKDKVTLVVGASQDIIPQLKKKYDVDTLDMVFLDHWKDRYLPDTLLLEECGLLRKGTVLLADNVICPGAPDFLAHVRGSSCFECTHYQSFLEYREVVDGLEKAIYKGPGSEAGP
Compound,Potency [1],Potency [2],Potency [3],Potency [4],Potency [5],Potency [6],activity [7] [%]
CCOc1cc(CC(=O)NC(CC(C)C)c2ccccc2N2CCCCC2)ccc1C(=O)O (centres undefined),inactive,inactive,inactive,inactive,inactive,–,–
CN1CCC(Nc2nc(Nc3ccc(Oc4ccccc4)cc3)c3c(=O)[nH]cc(Br)c3n2)CC1,inactive,5.35 µM (active),16.9 µM (active),1.83 µM (active),0.916 µM (active),–,–
O=C(CCc1ccccc1)N1CCC(O)(Cn2cnc3cc(Cl)ccc3c2=O)CC1,inactive,4.25 µM (active),10.7 µM (active),–,–,–,–
NC(=O)C(CCC(F)(F)F)N(Cc1ccc(-c2ncon2)cc1F)S(=O)(=O)c1ccc(Cl)cc1 (centres undefined),inactive,12 µM (active),1.51 µM (active),–,–,–,–
CCn1c(=O)c(-c2ccn[nH]2)cc2c(C)nc(N)nc21,inactive,inactive,26.8 µM (active),0.934 µM (active),1.18 µM (active),inactive,–
C=CC(=O)Nc1cc(Nc2nccc(-c3c[nH]c4ccccc34)n2)c(OC)cc1N(C)CCN(C)C,inactive,inactive,8.49 µM (active),–,–,–,–
Cc1cccc(C)c1OCc1cc(C(=O)N2CCC(c3ccncc3)CC2)no1,inactive,1.2 µM (active),0.338 µM (active),10.3 µM (active),–,–,–
CCN(CC)Cc1ccc(C(=O)N(CCc2ccccc2OC)[C@@H]2CCNC2)cc1,inactive,13.5 µM (active),inactive,–,–,–,–
Cc1ccc(-c2ccc3ncc4c(c3n2)n(C2CCN(C(=O)[C@H](C)O)CC2)c(=O)n4C)cn1,inactive,inactive,10.7 µM (active),0.0742 µM (active),0.0742 µM (active),39.8 µM (active),–
Cc1cccc2c1NC(=O)C2(c1ccc(O)cc1)c1ccc(O)cc1,inactive,26.8 µM (active),9.52 µM (active),3.25 µM (active),8.17 µM (active),–,–
Cc1ccc(S(=O)(=O)n2ccc(-c3c(-c4ccc(Cl)cc4)noc3C)n2)cc1,inactive,inactive,5.35 µM (active),–,–,–,–
O=S(=O)(NC1CCC(c2cc(F)ccc2F)(S(=O)(=O)c2ccc(Cl)cc2)CC1)C(F)(F)F (centres undefined),inactive,19 µM (active),0.425 µM (active),–,–,–,–
COc1ccc(CC2NCCc3c2[nH]c2ccc(C)cc32)cc1OC (centres undefined),inactive,0.239 µM (active),10.7 µM (active),–,–,–,–
O=C(COc1cccc2c(=O)[nH]ccc12)c1ccccc1,inactive,inactive,8.49 µM (active),inactive,–,–,–
CC[C@@](C)(Nc1ccnc(-c2c[nH]c3ncccc23)n1)C(=O)NCC(F)(F)F,inactive,16.9 µM (active),21.3 µM (active),–,–,–,–
Cc1csc(NC(=O)c2ccc(COc3cccc(Cl)c3)o2)n1,inactive,19 µM (active),7.56 µM (active),–,–,–,–
Cc1ccc(C(=O)N(CCCN)C(c2oc3cc(Cl)ccc3c(=O)c2Cc2ccccc2)C(C)C)cc1 (centres undefined),inactive,10.7 µM (active),10.7 µM (active),inactive,inactive,–,–
Cn1nc(C(C)(C)C)cc1C(=O)NC(Cc1cccc(Cl)c1)C(=O)NCC#N (centres undefined),inactive,15.1 µM (active),15.1 µM (active),–,–,–,–
O=C(O)c1cccc(S(=O)(=O)N2CCc3ccccc3C2)c1,inactive,inactive,inactive,inactive,inactive,–,–
COc1cc(N)c(Cl)cc1C(=O)NC[C@@H]1CCN2CCC[C@@H]12,inactive,10.7 µM (active),9.52 µM (active),inactive,–,–,–
COc1cc2c(NC3CCN(CC4CCCCC4)CC3)nc(N3CCCN(C(C)C)CC3)nc2cc1OCCCN1CCCCC1,inactive,12 µM (active),inactive,2.58 µM (active) and 5.25 µM (active),2.3 µM (active) and 3.32 µM (active),34.5 µM (active),-7.99
CN(C)C/C=C/C(=O)Nc1cc2c(Nc3ccc(F)c(Cl)c3)ncnc2cc1OC1CCOC1 (centres undefined),inactive,inactive,15.1 µM (active),2.3 µM (active),2.3 µM (active),20 µM (active),–
CCCCc1ccc(C(=O)Nc2cc(-c3ccc(Cl)cc3)nn2-c2ccc(Cl)cc2)cc1,inactive,inactive,inactive,inactive,inactive,–,–
CC(C)(C)NCCCNC(=O)c1cccc(Br)c1,inactive,0.849 µM (active),inactive,inactive,inactive,–,–
Cc1cc(OCc2nnc(SC3CCCC3)n2-c2cccnc2)ccc1-c1ccc(S(C)(=O)=O)cc1,inactive,inactive,8.49 µM (active),0.817 µM (active),1.45 µM (active),–,–
COc1cccc(C(=O)N2CCN(C(=O)COc3cccc(C)c3)CC2)c1OC,inactive,inactive,21.3 µM (active),inactive,inactive,–,–

Compound,Potency [1],Potency [2],Potency [3],Potency [4],Potency [5],Potency [6],activity [7] [%]
O=C(O)[C@@H]1C[C@H]2C[C@@H](CCc3nn[nH]n3)CC[C@H]2CN1,inactive,inactive,inactive,inactive,inactive,–,–
COc1ccc(F)cc1-c1cc(NC(=O)[C@@H]2CCCNC2)ncc1Cl,inactive,inactive,1.34 µM (active),0.0649 µM (active),0.0649 µM (active),–,–
Cc1cc(C)c(CNC(=O)c2cc(-c3ccc(CN4CCOCC4)cc3)cc3c2cnn3C2CCCC2)c(=O)[nH]1,inactive,inactive,2.39 µM (active),inactive and 18.6 µM (active),inactive and 18.6 µM (active),–,–
COC(=O)CC1CC(c2ccc(O)cc2)=NO1 (centres undefined),inactive,inactive,inactive,inactive,–,–,–
O=C1CCC(c2ccccc2)(C2CCN(Cc3ccc(I)cc3)CC2)C(=O)N1 (centres undefined),inactive,13.5 µM (active),inactive,–,–,–,–
CC[C@@H](N)CNc1ccnc(-c2cc(-c3cnn(C)c3)ccc2O)n1,inactive,9.52 µM (active),13.5 µM (active),1.29 µM (active),1.03 µM (active),–,–
O=C(Nc1ccc(S(=O)(=O)C(F)(F)F)cc1)C1=CCN(c2ncccc2C(F)(F)F)CC1,inactive,7.56 µM (active),3.01 µM (active),7.28 µM (active),10.3 µM (active),inactive,–
Cc1cc(C)c2c(N)c(C(=O)NCc3ccc(Cl)cc3)sc2n1,inactive,13.5 µM (active),1.9 µM (active),–,–,inactive,–
Cc1cc(C)c(Nc2ccnc(Nc3ccc(C#N)cc3)n2)c(C)c1,inactive,10.7 µM (active),3.79 µM (active),4.09 µM (active),4.09 µM (active),–,–
C=CC(=O)Nc1cccc(CN2C(=O)N(c3c(Cl)c(OC)cc(OC)c3Cl)Cc3cnc(NCCCCN(CC)CC)nc32)c1,inactive,21.3 µM (active),8.49 µM (active),2.05 µM (active),2.58 µM (active),–,–
CN(C)C1CCN(C(=O)c2ccc(NC(=O)Nc3ccc(-c4nc(N5CCOCC5)nc(N5CCOCC5)n4)cc3)cc2)CC1,inactive,inactive,inactive,0.0417 µM (active),0.0332 µM (active),–,–
CC1COC(Nc2ccc3ncnc(Nc4ccc(OCc5nccs5)c(Cl)c4)c3c2)=N1 (centres undefined),inactive,10.7 µM (active),10.7 µM (active),16.3 µM (active),12.9 µM (active),–,–
CN1CCc2nc(C(=O)N[C@@H]3C[C@@H](C(=O)N(C)C)CC[C@@H]3NC(=O)C(=O)Nc3ccc(Cl)cn3)sc2C1,inactive,inactive,inactive,inactive,inactive,–,–
CCc1cnn2c(NCc3ccc[n+]([O-])c3)cc(N3CCCCC3CCO)nc12 (centres undefined),inactive,inactive,15.1 µM (active),0.0092 µM (active),0.0092 µM (active),–,–
COC(=O)N1CCC(n2ncc3c(N4CCOCC4)nc(-c4ccc(NC(=O)Nc5ccc(CO)cc5)cc4)nc32)CC1,inactive,8.49 µM (active),6.74 µM (active),0.0163 µM (active),0.0183 µM (active),–,–
c1ccc(N2CCN(CCc3nn[nH]n3)CC2)cc1,inactive,inactive,9.52 µM (active),inactive,inactive,–,–
COc1ccccc1Oc1ccc(N(Cc2cccnc2)S(=O)(=O)CC(F)(F)F)cc1,inactive,13.5 µM (active),1.9 µM (active),inactive,inactive,–,–
Cc1[nH]c2ccccc2c1C1=C(NCCc2ccc(F)cc2)C(=O)N(C)C1=O,inactive,4.25 µM (active),0.379 µM (active),6.49 µM (active),8.17 µM (active),–,–
COC(=O)CCSCc1ccc(-c2onc(C)c2NC(=O)OC(C)c2ccccc2Cl)cc1 (centres undefined),inactive,2.68 µM (active),1.51 µM (active),inactive,inactive,–,–
COc1ccc([C@H]2CNC(=O)C2)cc1OC1CCCC1,inactive,inactive,inactive,inactive,inactive,–,–
O=C1N=C(N2CCOCC2)CN1c1ccc(Cl)cc1,inactive,inactive,inactive,inactive,inactive,–,–
CC(C)(C)c1ccc(S(=O)(=O)NCc2ccc(C(=O)Nc3cccnc3)cc2)cc1,inactive,6.74 µM (active),12 µM (active),0.258 µM (active),0.163 µM (active),–,–
Cc1cc(C(=O)Nc2cccc(C(=O)Nc3cccc(C(F)(F)F)c3)c2)on1,inactive,inactive,3.79 µM (active),inactive,inactive,–,–
CCC(COC)n1nnc2c(Nc3ccc(OC)cc3C)nc(C)cc21 (centres undefined),inactive,10.7 µM (active),7.56 µM (active),inactive,inactive,–,–
CC(Oc1ccc2[nH]nc(/C=C/c3cnn(CCO)c3)c2c1)c1c(Cl)cncc1Cl (centres undefined),inactive,2.39 µM (active),0.536 µM (active),0.115 µM (active),0.103 µM (active),–,–
Cc1oc2ccccc2c1CNC(=O)NCc1cccs1,inactive,1.9 µM (active),inactive,inactive,inactive,–,–
